This is a sample that favours compounds with a hit; in the whole collection about 7.3% have one here.
HCMV antiviral: blocks human cytomegalovirus replication; activity change, negative = inhibition, % at 57.5 µM; hit rate 4.5% among 410,000; HFF cells, HCMV-luciferase reporter, 72 h; active compounds read low; in the data active means activity change below about -60%; inconclusive means no clear call, values can overlap the other calls; inactive means above about -39%
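After 16 h attachment at 37C, HFF cells received test compound and HCMV-luciferase (1 PFU/cell); reporter luminescence read 72 h later, data normalized against buffer-only and known inhibitor Salinomycin.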
VACV Venus inh: inhibitors of vaccinia virus (Venus reporter); hit rate 0.46% among 330,000; Potency, µM (highest dose often 36.5 µM), for the others: at the highest dose activity change, negative = inhibition, actives largely listed as inhibitors; Vaccinia virus Venus reporter expression, fluorescence; calls by dose curve; tested in A549 cells; further: potency means the concentration at half of the fitted maximal effect; nearly all actives have a fitted effect of over 30% in size
FMDV inh: antivirals against foot and mouth disease virus. AID 1159524. hit rate 1.2% among 410,000. Potency, µM (titrated, usually from 57.9 µM), without a hit: at the top dose activity change, negative = inhibition, most hits filed as inhibitors. FMDV antiviral cell-based qHTS; calls by dose curve; tested in HEK293T cells; further: read-out not given here; potency means the concentration at half of the fitted maximal effect; nearly all actives have a fitted effect of over 45% in size
VACV mCherry inh: inhibitors of vaccinia virus infection (mCherry reporter signal); Vaccinia virus mCherry reporter infection, fluorescence; Potency, µM (series often up to 36.5 µM), for the others: at the highest dose activity change, negative = inhibition, hits mostly inhibitors; hit rate 0.63% among 310,000; calls by dose curve; tested in A549 cells; further: potency means the concentration at half of the fitted maximal effect; nearly all actives have a fitted effect of over 35% in size
HCV inhibitor: inhibitors of hepatitis C virus infection | Potency, µM (top dose mostly 41.8 µM), without a hit: top-dose activity change, negative = inhibition, actives largely listed as inhibitors | AID 651820 | hit rate 3.4% among 340,000 | Huh7.5.1 HCVcc-Cre infection, luciferase reporter, 44 h; active means well fitted inhibition curve with a large enough effect; inconclusive means small, poorly fitted or top-dose-only effect, or another doubt; inactive means no such curve, though single readings can be large or run the other way; further: potency means the concentration at half of the fitted maximal effect
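Infectious HCV cell culture screen: compound-treated cells (1,000/well, pre-plated 4 h) are infected with HCVcc-Cre at roughly 0.5 moi and grown 44 h. Infection is quantified by luciferase signal after 15 min substrate incubation at room temperature.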
* marks the source's active call; other numbers are inactive results; i = inactive; u = inconclusive; x = no result given; [ ] = remark or other dose. On the % scale 0 is the no-effect control and ±100 the full control effect.

SMILES	HCMV antiviral	VACV Venus inh	FMDV inh	VACV mCherry inh	HCV inhibitor
C/C(=N/NC(=O)CNC(=O)COc1ccccc1)c1ccco1	-63*	-8%	15%	-22%	5%
COc1cnc(-c2ccccn2)nc1Oc1ccccc1Cl	-25	x	24%	x	u
COC(=O)[C@H]1[C@H](CO)[C@H]2Cn3c(cccc3=O)[C@H]2N1Cc1ccccc1Cl	18	x	x	x	x
CCc1ccc(S(=O)(=O)/N=C2\C=C(Nc3ccc(C(=O)O)cc3)C(=O)c3ccccc32)cc1	-98*	-6%	u	u	u
COc1ccc(NC(=O)c2ccc3c(=O)n(-c4ccc(OC)cc4OC)c(=S)[nH]c3c2)c(OC)c1	-24	-26%	u	-8%	-12%
Cc1cc(-c2ccccc2)nc2[n+]1CCN2C	-84*	-28%	x	-22%	-25%
CC(=O)c1cn(CC(=O)Nc2ccccc2)c2ccccc12	-73*	x	u	x	u
O=C(CSc1nc2c([nH]c3ccccc32)c(=O)n1-c1ccc(Cl)cc1)N1CCCCCC1	-8	5%	-33%	-3%	x
CC1CCCN(c2ncnc3c2cnn3-c2ccc(F)cc2)C1 (stereo not drawn)	-80*	0%	18µM*	7%	x
O=C(N/N=C/c1ccc(O)cc1O)/C(=C/c1ccccc1)CCO	-18	u	26%	11µM*	u
COc1ccc2oc(-c3ccc(C)c(NC(=O)c4ccc(N5CCOCC5)c([N+](=O)[O-])c4)c3)nc2c1	-81*	x	58%	x	-19%
O=C(N/N=C/C(Br)=C\c1ccccc1)c1n[nH]c2c1CCC2	-79*	u	4%	u	u
O=c1cc(O)c2ccc(O)cc2o1	13	-21%	-9%	0%	14%
CN(C)CCC1Sc2ccccc2Oc2ccccc21 (stereo not drawn)	-14	-2%	-8%	-11%	1%
O=C(Oc1c(CN2CCOCC2)cc(Cl)c2cccnc12)c1ccccc1Br	-67*	x	-20%	x	u
Cc1cc(-c2ccccc2)nc(=O)[nH]1	17	-2%	9%	-4%	29%
CCS(=O)(=O)c1cc([N+](=O)[O-])c(Sc2ccccc2NC(C)=O)s1	u	0%[7.34 µM]	16µM*	i[7.34 µM]	8%
O=C(Nc1ccc(Cl)c(S(=O)(=O)N2CCOCC2)c1)c1cn2ccccc2n1	-24	1%	20µM*	i	-29%
CCOCCCNC(=O)c1ccc2c(c1)N=C(CC)c1cc(Br)ccc1S2	-88*	u	-20%	-21%	-29%
O=C(NCc1cc(C(F)(F)F)ccc1Cl)c1cccc2c1C(=O)c1ccc(N3CCOCC3)cc1S2(=O)=O	-11	10µM*	u	-28%	-2%
CCN(CCn1cccn1)C(=O)CC1C(=O)NCCN1Cc1ccc(F)c(F)c1 (stereo not drawn)	-15	0%	10%	-5%	6%
Cc1cc(=O)n2c(C(=O)Nc3ccc(C)c(Cl)c3)c(C(=O)Nc3ccccc3)sc2n1	-15	5%	-2%	4%	x
Cc1nc([N+](=O)[O-])c(Br)n1CC(=O)c1ccc(F)cc1	6	u	-25%	u	-27%
c1ccc(-c2cc3c(N4CCN(c5ccccc5)CC4)ncnc3s2)cc1	-28	-4%	32µM*	-14%	u
COc1ccc(/C=C(/C#N)c2nc(-c3ccc(Br)cc3)cs2)cc1	2	-5%	-1%	-18%	x
SMILES	HCMV antiviral	VACV Venus inh	FMDV inh	VACV mCherry inh	HCV inhibitor
COc1ccc(CNC(=O)CN(C)Cc2ccc(SC)cc2)cc1	2	1%	-9%	3%	-10%
O=C(Nc1nc2ccccc2[nH]1)c1ccccc1F	-79*	-20%	3.2µM*	14%	-18%
COc1ccc(CC(=O)Nc2nc(C(C)(C)C)cs2)cc1	u	-29%	u	u	10µM*
Nc1[nH]c(C(=O)c2ccccc2)c(-c2ccccc2Br)c1C(=O)NCCc1c[nH]c2ccccc12	-40	-17%	-24%	-18%	x
Cc1cc(N=Cc2c(O)n(-c3ccc(C)c(C)c3)c(=O)c3ccccc23)no1	-64*	x	x	x	-12%
COc1ccc(CN2C(=O)CSCC2=O)cc1OC	-8	x	-12%	x	25%
c1ccc(-c2nc(-c3ccccn3)no2)cc1	-18	-7%	13µM*	i	-1%
Cn1c(=O)c2ncn(CC(=O)Nc3cccc(-c4nc5ccccc5s4)c3)c2n(C)c1=O	11	-6%	15%	i	10µM*
CCOC(=O)c1ccccc1NC(=O)CSc1nc2ncccc2o1	24	-8%	-6%	1%	x
Cc1cccc(Oc2nc3ccccn3c(=O)c2/C=C(\C#N)C(=O)NC2CCS(=O)(=O)C2)c1 (stereo not drawn)	20	-9%	0%	0%	-2%
CC1Cc2cc(S(=O)(=O)N3CCC(C(N)=O)CC3)ccc2N1C(=O)C1CC1 (stereo not drawn)	-6	x	25%	x	-8%
CN(Cc1ccccc1)Cc1ccccc1	-13	x	x	x	x
CCCN1CCc2c(sc(NC(=O)CCS(=O)(=O)c3ccccc3)c2C(N)=O)C1	-92*	-19%	-12%	-11%	-22%
CSc1nc(-c2ccc(Cl)cc2)c(C#N)c(=O)[nH]1	-76*	-4%	-13%	i	4%
CCOc1cccc(C(=O)Nc2ccc(NC(=O)c3cc4ccccc4o3)c(OC)c2)c1	-21	-2%	-21%	-8%	u
CCS(=O)(=O)Nc1cccc(C(=O)CC2(O)C(=O)Nc3ccccc32)c1 (stereo not drawn)	-8	-8%	-28%	-18%	-1%
COc1ccc(OC)c(Nc2nc(N)nc(CSc3nnc(N)s3)n2)c1	15	x	-5%	x	4%
Nc1nc(-c2ccc3c(c2)CCO3)cs1	40	-14%	71%	-27%	-9%
Cn1c(SCc2cccc(C#N)c2)nc2ccccc2c1=O	-64*	-11%	u	i	32µM*
COC(=O)c1ccc(N2CCOCC2)c(NC(=O)c2ccco2)c1	30	-6%	-7%	-14%	-3%
